Mcl1 Noxa PPI – disrupts binding of human Mcl-1 to Noxa peptide; TR-FRET Mcl-1/Noxa peptide binding, 2 h; Q07820; AID 1022; 220,000 compounds, 1.5% hits; inhibition, % at 21.7 µM;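 active = compounds that cut the protein-peptide binding signal by more than 50% relative to plate controls in a single-dose test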;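 also: His-tagged Mcl-1 with rhodamine Noxa BH3 peptide and terbium anti-His antibody; 0% = Mcl-1 plus Noxa peptide wells and 100% = peptide-only wells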
GLD-1 TGE inh – GLD-1-TGE RNA interaction inhibition (C. elegans); purified GLD-1 + fluorescein TGE RNA, fluorescence polarization; inhibition, % at 5.96 µM; 320,000 compounds, 0.44% hits; AID 2280;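 active = percent inhibition above a per-plate cutoff, the plate mean of test compounds plus 3 SD, cut at about 30% in these data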;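 also: 0% = DMSO wells with GLD-1 and probe and 100% = wells lacking GLD-1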
Target sequence (Q17339 whole entry, looked up): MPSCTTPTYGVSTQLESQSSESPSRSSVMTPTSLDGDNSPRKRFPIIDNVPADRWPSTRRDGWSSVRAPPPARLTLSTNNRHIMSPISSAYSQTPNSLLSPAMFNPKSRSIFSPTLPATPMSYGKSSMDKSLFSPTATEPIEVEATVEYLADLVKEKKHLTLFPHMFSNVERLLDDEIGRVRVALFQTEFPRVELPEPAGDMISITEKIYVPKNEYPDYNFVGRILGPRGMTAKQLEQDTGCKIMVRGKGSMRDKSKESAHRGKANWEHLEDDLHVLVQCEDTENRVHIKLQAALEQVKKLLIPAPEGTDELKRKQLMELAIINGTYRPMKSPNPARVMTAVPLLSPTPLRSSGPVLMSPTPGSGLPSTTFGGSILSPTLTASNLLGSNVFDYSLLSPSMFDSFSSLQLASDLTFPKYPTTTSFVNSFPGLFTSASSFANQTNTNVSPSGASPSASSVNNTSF
Bim-Mcl-1 – human Bim-Mcl-1 interaction inhibition. Q07820. Bead-based flow cytometry, Bim peptide-Mcl-1 binding. inhibition, % at 10 µM. 190,000 compounds, 0.1% hits. AID 1009; in the data active = inhibition above about 40%;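 also: 0% = no compound tracer wells and 100% = peptide blocker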
MCL1-BIM inh – disrupts human MCL1 binding to BIM-BH3 peptide. 320,000 compounds, 0.68% hits. inhibition, % at 10.9 µM. GST-MCL1 / FITC-Bim-BH3 fluorescence polarization. AID 2057;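 active = inhibition above the mean inhibition of all tested compounds plus 3 SD, set per campaign, cut at about 40% in these data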;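 also: 0% = DMSO wells and 100% = unlabeled Bim-BH3 peptide control; higher means more loss of mP so more displacement of Bim peptide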
Bcl-xL primary – blocks human Bcl-xL binding to Bim BH3 peptide. AID 2129. inhibition, % at 10.9 µM. GST-Bcl-xL / FITC-Bim BH3 peptide fluorescence polarization. 320,000 compounds, 0.7% hits. Q07817;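 active = inhibition above the mean of all tested compounds plus 3 SD, cutoff set per campaign, cut at about 30% in these data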;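 also: 0% = DMSO wells and 100% = unlabeled Bim-BH3 peptide competitor; inhibitors lower millipolarization by displacing the labeled peptide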
Target sequence (Q07817 whole entry, looked up): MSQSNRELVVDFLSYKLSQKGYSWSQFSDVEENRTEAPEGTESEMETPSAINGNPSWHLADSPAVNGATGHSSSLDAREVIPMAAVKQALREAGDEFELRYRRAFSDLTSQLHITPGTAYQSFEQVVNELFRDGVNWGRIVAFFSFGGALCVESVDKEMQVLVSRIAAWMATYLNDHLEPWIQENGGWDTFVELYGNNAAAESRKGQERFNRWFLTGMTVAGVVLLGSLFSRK
Mcl1 Bid PPI – disrupts binding of human Mcl-1 to Bid peptide; 220,000 compounds, 0.97% hits; TR-FRET Mcl-1/Bid-Dy647 peptide binding, 1536-well; AID 1021; inhibition, % at 21.7 µM;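 active = compounds that cut the binding signal by more than half at the single screening dose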;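 also: His-tagged Mcl-1 with europium anti-His antibody binding Bid BH3 peptide; 0% = Mcl-1 plus peptide wells and 100% = peptide-only wells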
* = called active by the depositor; / = not tested or not shown. Compounds with a hit are over-represented: about 2.3% of the library has one in this group of screens.

SMILES	Mcl1 Noxa PPI	GLD-1 TGE inh	Bim-Mcl-1	MCL1-BIM inh	Bcl-xL primary	Mcl1 Bid PPI
Nc1ccccc1N=c1ssnc1Cl	54.0*	/	-7.0	/	/	-20.0
COC(=O)c1ccc(NC(=O)c2ccccc2N(C)S(=O)(=O)c2ccccc2)cc1	0.5	2.6	-1.0	1.7	5.4	98.1*
Nc1[nH]n2c(=O)cc(-c3ccccc3)nc2c1N=Nc1ccc2c(c1)OCO2	59.9*	3.6	3.0	13.3	2.3	-57.0
COc1ccc(C(=O)CCc2ccccc2)cc1	/	-5.5	/	3.5	2.0	/
COc1ccc(C(=O)c2sc(Nc3ccccc3)c(C(=O)Nc3ccc(OC)c(OC)c3)c2N)cc1	-1.3	3.4	-7.0	4.7	62.7*	-23.4
CC(C)NC(=O)c1ccc(CNC(=O)OCC(F)(F)F)cc1	-5.1	-0.1	-2.0	4.2	1.1	-14.1
CCN(CC)C1=CC2=CC(=C(C#N)C#N)CCC2CC1 (centres undefined)	-57.2	-172.8	-6.0	20.0	51.8*	-10.2
CC(C)CCC(CCN1CCCC1)c1ccc2c(c1)OCO2 (centres undefined)	75.1*	-3.7	/	1.4	3.3	5.8
O=C(CN1C(=O)/C(=C\c2cccc(F)c2)Oc2ccccc21)N1CCN(c2ccccn2)CC1	-11.6	2.4	-3.0	7.1	2.2	53.6*
COc1ccc(C2Nc3ccccc3C(=O)N2NC(C)=O)cc1OC (centres undefined)	9.4	-9.2	0.0	-4.5	0.6	-6.2
O=C(CBr)c1ccc([N+](=O)[O-])c(CS(=O)(=O)c2ccc(Cl)cc2)c1	/	8.0	/	5.8	9.1	/
COC(=O)CCC(=O)OC1(C)C(=O)C2=CN(CCc3ccccn3)C(c3ccc(OC)cc3)=CC2=C(Br)C1=O (centres undefined)	/	30.4	/	40.0*	36.5*	/
O=C(Nc1nccs1)c1cc2sccc2n1Cc1ccc(F)cc1	-51.5	0.6	0.0	3.7	0.0	2.8
O=C(CCN1C(=O)C2C3CCC(C3)C2C1=O)Nc1cccc(Cl)c1 (centres undefined)	/	-3.4	/	-11.7	-1.5	/
COc1ccc(NC(=O)c2nc3nc(C)cc(C(F)F)n3n2)cc1OC	5.4	2.6	-1.0	-6.8	0.5	-10.0
COc1ccc(Nc2nc(N)c([N+](=O)[O-])c(NCc3ccccc3)n2)cc1	51.2*	1.9	/	1.1	1.6	29.4
CC(C)N(Cc1ccccc1)C(=O)COC(=O)c1ccc(O)cc1	/	0.6	/	2.6	4.0	/
COc1cccc(C(=O)Nc2ccc(N(C)C)cc2)c1OC	65.1*	9.7	-5.0	4.8	1.7	-42.4
Cc1ccc(NC(=O)C(=O)NCc2ccc(/C=C(/C#N)C(=O)NCc3cccnc3)o2)cc1C	17.5	4.6	-1.0	8.5	6.6	95.2*
CC(=O)/C(=N\Nc1ccccc1)Sc1cccc2cccnc12	68.7*	1.3	-4.0	6.0	3.9	-9.9
Cn1c(CNc2ccc(Cl)cc2)nc2ccccc21	-4.5	2.7	0.0	-2.5	4.4	-40.0
O=C1c2cc([N+](=O)[O-])cc3cc([N+](=O)[O-])cc(c23)C(=O)N1c1ccccn1	12.5	6.9	-6.0	14.1	13.3	20.7
CCN(CC)c1ccc(NC(=O)c2cc(Cl)ccc2OC)cc1	65.8*	3.0	1.0	8.9	4.2	8.3
Cc1cccc(-n2c(CNC(=O)c3ccc(S(=O)(=O)N4CCCCC4)cc3)n[nH]c2=S)c1	/	-0.5	/	-5.0	-11.6	/
O=C(O)c1cc(S(=O)(=O)N2CC=C(c3ccccc3)CC2)ccc1O	/	2.1	/	5.5	1.8	/
SMILES	Mcl1 Noxa PPI	GLD-1 TGE inh	Bim-Mcl-1	MCL1-BIM inh	Bcl-xL primary	Mcl1 Bid PPI
O=C1/C(=C/C=C/c2ccco2)SC(=S)N1c1ccc(O)cc1	102.1*	-9.7	/	28.5	13.5	37.6
Nc1n[nH]c(=S)n1/N=C1/C(=O)Nc2ccccc21	70.8*	/	0.0	/	/	21.9
O=C(Cn1nnc(-c2ccccc2NC(=O)c2cccs2)n1)Nc1ccccc1	6.0	0.5	-4.0	-6.9	-1.8	87.0*
COc1ccc2[nH]c(=O)c(CN(C3CCCCC3)C(c3nnnn3Cc3ccco3)C(C)C)cc2c1 (centres undefined)	57.3*	-15.3	-10.0	-33.8	-24.8	-16.9
OC1(c2cccnc2)CCN(Cc2nnnn2C2CCCCC2)CC1	35.5	5.5	0.0	-0.1	-1.9	51.5*
CCN(c1ccccc1)S(=O)(=O)c1ccc(C(=O)NCC(=O)Nc2ccc(F)c(F)c2F)cc1	/	5.1	/	/	/	/
COc1cccc(NC(=O)c2ccc(N3C(=O)C4CC=CCC4C3=O)cc2)c1 (centres undefined)	/	1.8	/	5.3	7.5	/
COc1cccc(-c2cc(=O)c3cc(NC(=O)c4ccc(N(C)C)cc4)ccc3[nH]2)c1	57.5*	-0.5	0.0	-4.3	-2.0	16.7
O=C1C(c2ccccc2)=[N+]([O-])c2ccccc21	/	2.3	/	2.8	3.5	/
Cc1cccc(NC(=O)CCN2CCOCC2)c1	-19.1	5.8	-1.0	-3.3	-0.3	-19.4
Cc1nc(-c2ccccc2)sc1C(=O)CSc1ccc(Br)cc1	-14.9	-4.1	-2.0	1.0	-0.9	-2.3
CC(=O)NNC(=O)CCn1c2c(c3ccccc31)CCCC2	-8.1	8.5	/	9.1	8.8	-49.4
Cc1ccc(NS(=O)(=O)c2cccc(C(=O)O)c2)cc1S(=O)(=O)N1CCCCC1	71.7*	6.3	12.0	7.5	6.0	-40.5
O=C1SC(SCc2ccccc2)=N/C1=C\c1ccc(C(=O)O)cc1	38.7	0.2	-3.0	3.2	4.4	-3.5
COC/C=C/C1=CC2=CC(=O)C(C)(OC(=O)c3cnc4ccccc4n3)C(=O)C2=CN1C1CCCCC1 (centres undefined)	/	14.5	/	28.1	21.6	/
COc1ccc(N2CCC(CNC(=O)Nc3ccccc3)C2)cc1 (centres undefined)	82.2*	6.6	-5.0	23.6	7.3	-43.9
O=C(COc1ccc(S(=O)(=O)N2CCCC2)cc1Cl)NC1CC1	8.7	-0.2	-1.0	1.1	-1.5	95.2*
Cc1nc(-c2ccccc2)sc1C(=O)CSc1ccc(Cl)cc1	64.2*	-1.7	-3.0	9.4	6.4	4.2
Cc1cc(OCC(O)CNC(C)(C)C)ccc1Cl (centres undefined)	9.3	4.0	-3.0	3.4	5.4	-6.0
Cc1cc(C)cc(N(CC(=O)O)S(=O)(=O)c2c(C)noc2C)c1	/	-0.5	-6.0	-4.4	-1.6	13.4
Cc1ccc2[nH]c3c(NCc4ccco4)ncnc3c2c1	54.5*	8.9	4.0	3.3	4.0	-11.3
Oc1ccc(C2C=C(c3ccc(F)cc3)Nc3ncnn32)cc1 (centres undefined)	41.1	/	/	/	/	-20.4

High-throughput results as filed in PubChem.
